# SARS PLpro yeast – inhibitors of SARS-CoV papain-like protease in yeast. Potency, µM (doses to about 32.9 µM), for the others: at the highest dose activity, positive = growth rescue, hits mostly activators. AID 485353. 330,000 compounds, 0.19% hits. S. cerevisiae expressing SARS-CoV PLpro, growth rescue; calls by dose curve; further: potency means the concentration at half of the fitted maximal effect; 0% is about no effect; nearly all actives have a fitted effect of over 55% in size
# Shiga toxin inh – Shiga toxin inhibition; Vero cells, Shiga toxin protein synthesis inhibition reporter; 290,000 compounds, 9.2% hits; inhibition, % at 38.7 µM; AID 2315; in the data active means inhibition mostly above about 28%, no sharp cut-off; inactive means mostly below about 43%; further: 0% is about no effect
# Cycloheximide cs – counter-screen hit for Shiga toxin inhibitors, cycloheximide. cell reporter, cycloheximide protein synthesis inhibition counterscreen. max response, %. 300,000 compounds, 12% hits. AID 2314; in the data active means max response mostly above about 13%, no sharp cut-off; inactive means mostly below about 14%; further: read at 38.3 µM for the half of the compounds with a filed dose; 0% is about no effect
# AMA1 RON2 block – AMA1-RON2 (P. falciparum) interaction inhibition; Potency, µM (titrated, usually from 58.2 µM), without a hit: at the highest dose activity change, negative = inhibition, hits mostly inhibitors; 360,000 compounds, 0.2% hits; AID 720542; AlphaScreen AMA1-biotinylated RON2 peptide binding;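 further: potency means the concentration at half of the fitted maximal effect; 0% = vehicle wells and -100% = peptide control; nearly all actives have a fitted effect of over 45% in size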
#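 AMA1 (3D7) with his tag at 25 nM final met compounds first, then biotinylated RON2 peptide at 25 nM; detection used donor plus acceptor beads, 10 µg/mL apiece, read by AlphaScreen after 30 min at room temperature.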
# Pf growth 48h – P. falciparum growth inhibition at 48 hours (one generation); P. falciparum luciferase growth in erythrocytes, 48 h; Potency, µM (titrated, usually from 28.7 µM), for inactives: at the highest dose activity change, negative = inhibition, most hits filed as inhibitors; 310,000 compounds, 5.9% hits; AID 504832; further: potency means the concentration at half of the fitted maximal effect; on the % scale 0 is the no-effect control and ±100 the full control effect
#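 Read-out is firefly luciferase luminescence from an integrated reporter in P. falciparum, so falling signal marks reduced parasite growth. Infected erythrocytes were at 2% hematocrit and 0.1% parasitemia (final) in Albumax-supplemented RPMI 1640.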
# Pf growth 96h – P. falciparum growth inhibition at 96 hours; P. falciparum luciferase reporter growth, 96 h; Potency, µM (titrated, usually from 28.7 µM), for the others: at the highest dose activity change, negative = inhibition, hits mostly inhibitors; 320,000 compounds, 6.9% hits; AID 504834; further: potency means the concentration at half of the fitted maximal effect; on the % scale 0 is the no-effect control and ±100 the full control effect
#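 Two parasite generations (96 h, 37 C, 5% CO2) of compound exposure in infected erythrocytes (0.05% parasitemia, 2% hematocrit). Luciferase-reporter P. falciparum; decreased luminescence indicates inhibited growth, aimed at apicoplast-acting delayed death.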
# * = called active by the depositor; i = inactive; ? = inconclusive; · = no result given; [ ] = another dose, or the depositor's remark. Sampled rows, rich in hits. Any-hit rate of the full collection: about 19%. Unless noted, the call rests on the fitted dose curve; in most records, active means well fitted curve in the direction sought with a large enough effect; inconclusive means small, poorly fitted or top-dose-only effect, or another doubt; inactive means no such curve, though single readings can be large; an effect the other way counts as inactive or inconclusive.
SMILES,SARS PLpro yeast,Shiga toxin inh,Cycloheximide cs,AMA1 RON2 block,Pf growth 48h,Pf growth 96h
CCCCNC(=S)NNC(=O)c1cc(C2CC2)nc2ccccc12,5%,-9,-2,49%,?,40%
Cc1onc(-c2c(Cl)cccc2Cl)c1C(=O)Nc1nc(C(C)(C)C)cs1,-2%,20,-1,?,?,10µM*
Cc1cc(Cl)ccc1OCc1cn2cccnc2n1,-2%,84*,51*,0%,82%,105%
COc1cc2c(cc1OC)C(C)N(C(=O)c1cc3n(n1)C(C(F)(F)F)CC(c1ccco1)N3)CC2 (stereo not given),24%,23,3,?,6.6µM*,·
COc1ccc(C(=O)/C=C/c2ccccc2)c(OC)c1,-5%,54*,32*,-3%,-63%,?
O=c1[nH][nH]c2c1[C@H](c1ccccc1)O[C@H](C1CCCCC1)C2,·,·,·,114%,·,·
NS(=O)(=O)c1ccc(CCNC(=O)C2CCN(S(=O)(=O)c3ccccc3)CC2)cc1,-1%,23,-1,-11%,-8%,78%
C[C@@H](CSc1ccccc1)CN1CC[C@H](O)CCC1=O,2%,6,0,-9%,6%,?
Cc1ccc(NC(=O)Nc2ccc(Cl)cn2)cc1,1%,44*,39*,15%,102%,-18%
COc1ccc2[nH]c3c(c2c1)CCN1C(=O)N([C@@H](C)C(=O)NC2CCCCC2C)C(=O)[C@]31C (stereo not given in full),6%,4,-1,-2%,9.3µM*,12µM*
COc1ccc(C=CC(=O)c2cc(O)ccc2O)cc1,·,·,·,-16%,·,·
COc1cc(CN2CC(=O)N(c3cc(Cl)ccc3C)C2=S)cc(OC)c1OC,-8%,-9,-4,-4%,2.6µM*,-17%
CC(C)c1ccc(NC2CCCN(C(=O)C3=NN(C)C(=O)CC3)C2)cc1 (stereo not given),?,-3,-1,-3%,?,?
C[C@H](CO)N1C[C@H](C)[C@@H](CN(C)C(=O)NC2CCCCC2)Oc2ccc(NC(=O)C3CCCCC3)cc2C1=O,5%,·,·,5%,·,·
Cn1c(NC(=O)c2ccc(F)cc2)nc2ccccc21,-2%,40*,31*,55%,22%,-8%
COc1cc(OC)cc(C(=O)N[C@H](C(=O)Nc2ccc3c(c2)OCO3)C(C)C)c1,-4%,-18,12,-22%,-15%,-16%
CC1(C)CC(=O)C=C(NCCN2CCN(C(=S)NC3CCCCC3)CC2)C1,1%,8,9,1%,-7%,-16%
CCOC(=O)N1CCN(C2CCCN(C(=O)c3ccccc3C(F)(F)F)C2)CC1 (stereo not given),-2%,-9,6,-3%,?,2%
CCNC(=O)COc1ccc(/C=C2\COc3ccccc3C2=O)cc1OC,-10%,-4,2,-29%,?,-22%
COc1ccc2[nH]c(=O)c(CN(CCN3CCCC3)C(=O)Nc3ccccc3Cl)cc2c1,-2%,-12,-3,-1%,?,22%
COc1cc2cc3c(N)c(C(=O)NCc4ccco4)sc3nc2cc1OC,5%,54*,16*,-9%,?,-18%
O=C1c2cc(S(=O)(=O)NCCCO)ccc2-c2ccc(S(=O)(=O)NCCCO)cc21,1%,-22,-6,-1%,-9%,·
CCOc1cc2c(cc1OCC)-n1cccc1C(c1ccc(F)c(OC)c1)NC2 (stereo not given),-1%,-4,-3,-18%,10µM*,-1%
COc1ccc(S(=O)(=O)Nc2ccc(C)cc2)cc1N(C)S(=O)(=O)c1ccc(Cl)cc1,-17%,1,6,-5%,2.9µM*,-12%
COc1ccc(N2CCN(C(=O)COC(=O)/C=C/c3ccc(C(F)(F)F)cc3)CC2)cc1,4%,·,·,1%,31%,17%
SMILES,SARS PLpro yeast,Shiga toxin inh,Cycloheximide cs,AMA1 RON2 block,Pf growth 48h,Pf growth 96h
Nc1ccc(C(=O)NCCCSc2ccccc2)cc1[N+](=O)[O-],1%,-9,2,-5%,-5%,?
CCOC(=O)C(O)(c1ccc(NC(=O)c2ccc(Cl)c(Cl)c2)cc1)C(F)(F)F (stereo not given),-3%,45,12,-4%,9.3µM*,?
COc1cccc(N2CCN(C(=O)c3ccc4ccccc4c3)CC2)c1,1%,·,·,-27%,45%,?
COC(=O)C1=C(C)N(Cc2ccccc2)C(=S)N[C@H]1CCc1ccccc1,12%,3,-2,·,?,-6%
O=C(c1ccc(Cl)nc1)N1CCN(S(=O)(=O)c2ccc(Cl)cc2)CC1,1%,-1,-3,-1%,17%,17%
NNC(=S)Nc1c(F)cc(F)cc1Br,-1%,-6,2,60%,-29%,?
CCO/C=C1\C(=O)N(c2ccccc2)C(=O)c2ccccc21,4%,69*,40*,2%,12%,1%[5.75 µM]
O=C(NC(=S)N1CCCCCC1)c1ccc(Cl)cc1Cl,-2%,12,-1,82%,?,9.3µM*
CCCc1ccc2oc(C(=O)N3CCN(C4CCS(=O)(=O)C4)CC3)c(C)c2c1 (stereo not given),2%,19,23*,-1%,8%,?
Cc1cccc(C(=O)NCC(=O)OCc2cc(=O)n3ccsc3n2)c1,-6%,·,·,8%,3%,2%
C=CCNC(=O)/C(C#N)=C/c1c(N2CCN(c3cccc(Cl)c3)CC2)nc2c(C)cccn2c1=O,0%,1,-3,-26%,8.3µM*,?
CCCCc1ccc(NC(=O)C(C)CC)cc1 (stereo not given),-2%,51*,48*,-3%,43%,7%
O=C(NC(Cc1ccccc1)c1ccc2c(c1)OCCCO2)c1ccc(F)cc1 (stereo not given),10%,30,20,6%,·,9.3µM*
COc1ccc(-c2nc3c(c(SCC(=O)Nc4cccc(O)c4)n2)Cc2c(CO)cnc(C)c2O3)cc1,-9%,-2,8,9%,9.3µM*,4%
Cc1cc(=O)c(C(=O)O)nn1-c1cccc(C(F)(F)F)c1,1%,-8,-3,14%,23%,25%
O=C(Nc1ccc2c(c1)OCO2)c1cc(-c2cccc(O)c2)on1,-12%,111*,48*,-1%,60%,51%
CC1(C)CC(C(CC(=O)N2CCCC2)Cc2ccccc2)CCO1 (stereo not given),1%,20,4,6%,4%,?
C=CCNc1nnnc2c1sc1nc(N3CCOCC3)c3c(c12)CCCC3,0%,-2,1,0%,?,?
COC(=O)C1=C(c2ccc(C(C)=O)cc2)C[C@@H]2CC[C@H]1N2C(=O)NCCOc1ccccc1Cl,9%,·,·,0%,?,?

# Screening results (PubChem)
